Experimental data published in the supplement of paper PMC3334620.
The full ranking holds about 33,000 sequences; the median of “E-score (-0.5 to 0.5)” is about -0.035, and the highest 2% start at about 0.34. The list comes from a sample in which the highest values are over-represented; it also holds similar and randomly drawn sequences.

target: T1, Mot3 (UniProt P54785); test: PBM E-score (8-mer binding enrichment) (E-score (-0.5 to 0.5)); higher = stronger / more preferred TF binding; details: protein concentration: 200 nM; construct: GST-full length
T1 sequence: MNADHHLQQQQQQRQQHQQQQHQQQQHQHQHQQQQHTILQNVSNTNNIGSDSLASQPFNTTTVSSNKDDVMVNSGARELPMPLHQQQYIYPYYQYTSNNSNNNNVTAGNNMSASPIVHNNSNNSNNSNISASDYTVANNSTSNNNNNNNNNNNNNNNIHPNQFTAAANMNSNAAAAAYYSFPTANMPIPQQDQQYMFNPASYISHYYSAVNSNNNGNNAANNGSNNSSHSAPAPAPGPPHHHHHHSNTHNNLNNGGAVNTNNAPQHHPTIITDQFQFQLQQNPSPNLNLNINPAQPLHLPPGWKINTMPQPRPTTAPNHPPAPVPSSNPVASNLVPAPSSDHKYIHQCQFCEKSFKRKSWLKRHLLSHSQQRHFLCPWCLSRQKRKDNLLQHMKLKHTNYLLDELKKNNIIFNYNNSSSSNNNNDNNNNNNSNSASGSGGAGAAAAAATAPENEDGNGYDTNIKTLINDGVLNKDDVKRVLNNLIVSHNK
How it was run: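 Full-length yeast transcription factors or their DNA-binding domains, GST-tagged and expressed with PURExpress, were applied at about 100-200 nM to universal all-10-mer Agilent arrays. These arrays had been made double-stranded by primer extension on fresh or once-stripped slides. Detection used fluorescent anti-GST, normalisation used masliner, and E-scores for ungapped eight-base words pooled with reverse complements came from the Universal PBM Analysis Suite.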

| Sequence | PBM E-score |
| --- | --- |
| AAATTACT | 0.138 |
| ATGTACAT | 0.378 |
| TGGCCACA | -0.096 |
| AGTTAACA | 0.279 |
| CAATGTAA | 0.34 |
| AAGGTATA | 0.113 |
| AGCAGGAC | -0.096 |
| AGTGCCTG | 0.49 |
| ACCAGGCC | -0.0646 |
| CTATGAAC | 0.2 |
| CTGGCCCC | -0.215 |
| AAAACATT | 0.187 |
| CCCGTTGA | -0.205 |
| AACACGCA | 0.326 |
| CATACATG | 0.291 |
| CGTGCCTC | 0.469 |
| TAGCCAGA | -0.0655 |
| TAAGGAGA | -0.0944 |
| ACTACACA | 0.331 |
| CGTGTTTC | 0.106 |
| GTGTGTTA | 0.348 |
| CGGGCAAC | -0.129 |
| AGCTAACC | -0.152 |
| ATCATGTC | 0.245 |
| CAGCAACC | -0.184 |

| Sequence | PBM E-score |
| --- | --- |
| CGATAGCA | -0.159 |
| GAGCCTGA | 0.26 |
| ATGACCAG | 0.199 |
| ACAGACTG | -0.0643 |
| AGGTTCAT | -0.0206 |
| CCAGGAAG | -0.078 |
| GTCCAACA | 0.153 |
| AAGAGCTC | 0.00626 |
| CGTGTTAA | 0.418 |
| ACTGTGCC | 0.265 |
| ATCGTGTA | 0.39 |
| CCCGTGTC | 0.082 |
| ACGTGTCG | 0.24 |
| GACACGCA | 0.246 |
| CTACGCGA | 0.232 |
| CTAACACA | 0.313 |
| CTACACAC | 0.333 |
| CCGGTACG | -0.199 |
| TCTTTACA | 0.389 |
| AAACCTGG | 0.0922 |
| GCATGTTA | 0.385 |
| TACATGTA | 0.408 |
| CGGCAATA | 0.0917 |
| GGGAGGGA | -0.149 |
| CGCAGGAG | -0.0652 |

| Sequence | PBM E-score |
| --- | --- |
| AGGAACAT | 0.422 |
| CACTTCTG | -0.0864 |
| CCGAATTC | -0.242 |
| AAGGCATT | 0.362 |
| GATGTAAA | 0.35 |
| ATATTACA | 0.332 |
| CGCAGGCC | 0.123 |
| ACATAGGT | 0.282 |
| CTGCCTGC | 0.336 |
| CACACACG | 0.159 |
| CGTGTACC | 0.277 |
| GGTGCCAA | -0.14 |
| TCTTAACA | 0.346 |
| CGGTGTCC | -0.376 |
| CCTTCAAA | 0.115 |
| GCAGGTAC | 0.452 |
| ATCTCTTG | -0.0945 |
| ATGGCAAC | -0.0341 |
| CAAATCAG | -0.048 |
| ACATGTCG | 0.246 |
| AGCACCGG | -0.32 |
| CCGTGTGA | 0.277 |
| CTTCCCTA | -0.206 |
| AACAGGAA | 0.416 |
| GAAAAGCC | -0.338 |

| Sequence | PBM E-score |
| --- | --- |
| TCCAGGCA | 0.463 |
| AATAGGTA | 0.38 |
| ACACGTGT | 0.363 |
| GTTGCTTA | 0.0798 |
| ATACATCA | 0.16 |
| AAGGCGCT | 0.353 |
| TACACGGA | 0.357 |
| ACGTAATC | 0.29 |
| CCAAGGAA | 0.254 |
| CTTAGGTA | 0.139 |
| AAGGCGCG | 0.252 |
| CCTCTTAC | -0.0603 |
| AGCCTGAT | 0.183 |
| CGAGAGAG | -0.145 |
| CAAGGCGC | 0.191 |
| ACATGCGG | 0.175 |
| CGACTTAC | -0.127 |
| GCAAGGGA | -0.155 |
| ACCAGGCA | 0.446 |
| AGCGTGAT | -0.153 |
| CGCCACTA | -0.196 |
| ATGTATAA | 0.256 |
| ATGTAATC | 0.367 |
| CACTAGTG | -0.12 |
| AGCAAGGA | -0.0799 |

| Sequence | PBM E-score |
| --- | --- |
| AGTAGGAA | 0.403 |
| CCTTGTAC | 0.272 |
| AGGAGGCG | -0.163 |
| GCATCGCA | -0.36 |
| AAAGCGTG | 0.0569 |
| AGAAAGAG | -0.195 |
| ACTGCGCA | -0.17 |
| TAAAGGAA | 0.383 |
| ATGTAAGG | 0.298 |
| TGTGTTAA | 0.401 |
| GCTTGGCA | -0.105 |
| ATAGCGCA | -0.0413 |
| AACCTGAG | -0.0479 |
| ATACAGGA | 0.173 |
| CGGCACAG | -0.274 |
| AACGTATG | 0.0662 |
| GCTTGTAA | 0.318 |
| GGTGCCCA | 0.293 |
| CTTACATA | 0.319 |
| AGGAAGCG | -0.0464 |
| AAACCCCT | 0.0363 |
| ATAGGGAA | 0.00264 |
| AGGAAAGA | 0.282 |
| AAAAGGAA | 0.36 |
| CATTAACA | 0.299 |

| Sequence | PBM E-score |
| --- | --- |
| AAGGAATT | -0.0259 |
| CCAGGTAA | 0.238 |
| GATGTTAA | 0.268 |
| ATTTTTAA | 0.156 |
| ATCGTGTC | 0.247 |
| CCCTAGTC | -0.163 |
| GCGGCAAC | -0.0624 |
| CAGTGCGC | -0.292 |
| CCACATGA | 0.0141 |
| CTTGAAAG | 0.0362 |
| GGTGCTAA | -0.0828 |
| ATCGAACC | -0.089 |
| AGGCAAAC | 0.482 |
| CCTTCAAG | 0.351 |
| ATTACGGG | -0.00149 |
| AGTCCTCC | -0.221 |
| ATTTCCAG | 0.0581 |
| CAAATGTA | 0.272 |
| ACATTACG | 0.271 |
| AACTTTCC | 0.0113 |
| AAATTGGA | -0.0378 |
| AAGGGCAA | 0.127 |
| CATTACAC | 0.384 |
| CCATACTC | -0.245 |
| AGGGCATC | -0.163 |

| Sequence | PBM E-score |
| --- | --- |
| AAGTCCAC | -0.187 |
| AATGTAAC | 0.218 |
| AGCATAAC | 0.0259 |
| ATTAGGCA | 0.472 |
| AAACATGG | 0.222 |
| AGAGGCGA | -0.227 |
| CTATGTTA | 0.329 |
| AAAGGAAT | -0.0306 |
| CCTGTCGA | 0.342 |
| GCGACGAA | -0.154 |
| CAAGGTGC | 0.0747 |
| TGGCACAA | -0.0932 |
| AGCCTCAA | -0.265 |
| AAGAACGC | 0.0817 |
| CCCAACGA | -0.0748 |
| CGTTGAGA | -0.183 |
| CTATGTAC | 0.378 |
| CGGAACCG | -0.249 |
| CGCACTCC | -0.223 |
| CAAAGGAA | 0.415 |
| GCGTTTCC | 0.0476 |
| CGTGTGTA | 0.349 |
| ACAGGCCT | 0.00325 |
